Measurements taken from PubChem BioAssay.
For some assays here: Potency and affinity values are given separately. Calls of active or inactive are those of the source.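 How the source made its calls, unless noted: active means primary screen inhibitor hit that blocks the TRPC4 channel at some tested dose, yielding a dose curve; inactive means the rest.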

How the values were obtained:
[1] = test system: TRPC4 beta (transient receptor potential cation channel C4), mouse; test: TRPC4 cation channel opening, retest – cell-based, Fluo4 calcium, HEK293 TRPC4beta/mu-opioid, duplicates, 10 µM, confirmation (AID 2426;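 active means fluorescence ratio normalized to control raised more than 50% in primary screen plus both repeat runs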;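 further: percent rise of integrated ratio over buffer wells lacking compound which define 0%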); details: Fluo4 calcium fluorescence, at 10 µM; stronger effect = higher value
[2] = test system: transient receptor potential cation channel C4 beta (TRPC4), mouse; test: TRPC4 cation channel opening, second retest – cell-based, second round, Fluo4, HEK293 TRPC4beta/mu-opioid, 1 µM, confirmation (AID 2461;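 active means primary screen active and over 50% activation in each of two duplicate runs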;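 on activation: 0% = wells without test compound as baseline of integrated fluorescence ratio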); details: Fluo4 calcium fluorescence, at 1 µM; stronger effect = higher value
[3] = test system: TRPC4 (transient receptor potential cation channel C4 beta), mouse; test: potentiation of DAMGO EC20 TRPC4 response – cell-based, second round, Fluo-4, HEK293 TRPC4beta/mu-opioid, 1 µM, confirmation (AID 2554;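 active means primary screen hit whose fluorescence ratio, in both repeats, exceeds the weak agonist control mean by 3 SD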); details: DAMGO EC20, Fluo-4 calcium flux, at 1 µM; stronger effect = higher value
[4] = test system: TRPC4 beta (transient receptor potential cation channel C4), mouse; test: potentiation of DAMGO EC20 TRPC4 response – cell-based, Fluo-4, HEK293 TRPC4beta/mu-opioid, confirmation (AID 2555;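 active means primary screen hit whose calcium fluorescence ratio, in both repeats, exceeds the weak agonist control mean by 3 SD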); details: DAMGO EC20, Fluo-4 calcium flux, at 10 µM; stronger effect = higher value
[5] = target: Short transient receptor potential channel 4 (Mus musculus) (UniProt Q9QUQ5); test: blockers of DAMGO-evoked TRPC4 calcium flux – cell-based, Fluo4, HEK293 TRPC4beta/mu-opioid, confirmation (AID 2636;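 active means calcium signal cut by more than 3 SD below the full-agonist control yet still positive, in both repeats and the earlier primary screen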); details: at 10 µM; stronger effect = higher value
Short transient receptor potential channel 4 (Mus musculus), sequence (Q9QUQ5 whole entry, looked up): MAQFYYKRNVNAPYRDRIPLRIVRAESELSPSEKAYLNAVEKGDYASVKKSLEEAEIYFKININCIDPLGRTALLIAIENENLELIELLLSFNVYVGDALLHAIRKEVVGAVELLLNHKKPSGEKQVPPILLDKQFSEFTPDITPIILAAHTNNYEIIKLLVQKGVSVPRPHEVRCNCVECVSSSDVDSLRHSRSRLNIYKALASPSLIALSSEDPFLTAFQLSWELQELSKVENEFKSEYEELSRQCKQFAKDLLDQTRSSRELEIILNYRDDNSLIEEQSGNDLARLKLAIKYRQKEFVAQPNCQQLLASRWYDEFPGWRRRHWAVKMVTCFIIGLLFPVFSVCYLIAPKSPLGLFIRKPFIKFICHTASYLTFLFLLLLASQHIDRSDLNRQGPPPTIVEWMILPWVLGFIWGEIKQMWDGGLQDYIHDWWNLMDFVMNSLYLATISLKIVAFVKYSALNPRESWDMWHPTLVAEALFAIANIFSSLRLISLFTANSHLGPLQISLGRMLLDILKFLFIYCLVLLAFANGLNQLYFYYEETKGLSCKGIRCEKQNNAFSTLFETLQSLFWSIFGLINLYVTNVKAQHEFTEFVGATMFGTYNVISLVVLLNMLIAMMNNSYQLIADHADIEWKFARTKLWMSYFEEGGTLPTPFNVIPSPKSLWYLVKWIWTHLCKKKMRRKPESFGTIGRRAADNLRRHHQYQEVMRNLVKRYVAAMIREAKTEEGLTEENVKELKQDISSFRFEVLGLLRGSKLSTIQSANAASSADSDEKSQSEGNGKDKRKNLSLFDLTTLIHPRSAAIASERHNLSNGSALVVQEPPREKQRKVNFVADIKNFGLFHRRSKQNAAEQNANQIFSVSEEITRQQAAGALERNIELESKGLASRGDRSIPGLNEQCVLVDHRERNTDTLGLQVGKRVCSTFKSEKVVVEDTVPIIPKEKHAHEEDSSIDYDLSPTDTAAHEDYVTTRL

[6] = target: Short transient receptor potential channel 4 (Mus musculus) (UniProt Q9QUQ5); test: blockers of DAMGO-evoked TRPC4 calcium flux – cell-based, second round, Fluo4, HEK293 TRPC4beta/mu-opioid, 1 µM, confirmation (AID 2637;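 active means calcium signal ratio cut to more than 3 SD under the fully stimulated control mean yet still positive, in both repeats and the primary screen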); details: at 1 µM; stronger effect = higher value
[7] = target: Short transient receptor potential channel 4 (Mus musculus) (UniProt Q9QUQ5); test: potentiation of DAMGO-evoked TRPC4 calcium signal – cell-based, HEK293 TRPC4/mu-opioid, Fluo-4 calcium, EC20 DAMGO, dose response (AID 434941;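 active means earlier screen potentiator hit that boosts the TRPC4 ion channel at some dose, with a dose response; inactive means no potentiation, no dose response, or not a prior hit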;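 further: calcium entry triggered by an EC20 dose of DAMGO at the co-expressed mu-opioid receptor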)
[8] = target: Short transient receptor potential channel 4 (Mus musculus) (UniProt Q9QUQ5); test: block of DAMGO-driven TRPC4 calcium entry – cell-based, HEK293 TRPC4/mu-opioid, Fluo-4 calcium, dose response (AID 434942)
[9] = target: Short transient receptor potential channel 6 (Mus musculus) (UniProt Q61143); test: TRPC6 blockade by TRPC4 inhibitor hits – cell-based, HEK293, membrane potential dye, duplicate, selectivity assay for TRPC4 inhibitor project, confirmation (AID 434948;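 active means active in primary screen and both duplicates, each dropping signal beyond three positive-control SD with fluorescence still positive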); details: HEK293 TRPC6, membrane potential dye fluorescence, at 10 µM, stimulated with maximal-effect acetylcholine; stronger effect = higher value
Short transient receptor potential channel 6 (Mus musculus), sequence (Q61143 whole entry, looked up): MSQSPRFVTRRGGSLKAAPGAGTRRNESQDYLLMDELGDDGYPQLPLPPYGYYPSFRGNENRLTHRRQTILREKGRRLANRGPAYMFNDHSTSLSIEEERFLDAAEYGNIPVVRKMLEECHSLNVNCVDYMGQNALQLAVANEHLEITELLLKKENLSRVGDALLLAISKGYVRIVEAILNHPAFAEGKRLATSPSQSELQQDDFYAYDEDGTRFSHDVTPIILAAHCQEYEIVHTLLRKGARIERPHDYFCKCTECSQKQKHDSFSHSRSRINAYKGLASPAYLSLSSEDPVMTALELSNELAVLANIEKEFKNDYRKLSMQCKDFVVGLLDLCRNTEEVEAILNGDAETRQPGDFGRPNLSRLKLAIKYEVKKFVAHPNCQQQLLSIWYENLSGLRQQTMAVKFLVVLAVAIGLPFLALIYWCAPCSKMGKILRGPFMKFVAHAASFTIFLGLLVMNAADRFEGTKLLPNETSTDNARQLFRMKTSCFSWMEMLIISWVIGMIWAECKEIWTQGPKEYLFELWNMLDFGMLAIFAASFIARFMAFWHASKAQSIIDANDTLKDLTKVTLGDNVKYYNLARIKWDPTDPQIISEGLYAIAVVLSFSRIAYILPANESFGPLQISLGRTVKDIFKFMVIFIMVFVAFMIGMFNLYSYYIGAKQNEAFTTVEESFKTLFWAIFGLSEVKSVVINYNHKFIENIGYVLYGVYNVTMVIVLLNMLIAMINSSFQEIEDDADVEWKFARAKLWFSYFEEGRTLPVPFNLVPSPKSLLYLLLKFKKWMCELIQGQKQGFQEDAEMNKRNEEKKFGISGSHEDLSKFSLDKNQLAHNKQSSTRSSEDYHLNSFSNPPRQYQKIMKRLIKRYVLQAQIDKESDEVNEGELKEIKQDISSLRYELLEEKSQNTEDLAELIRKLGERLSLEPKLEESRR

[10] = target: Short transient receptor potential channel 6 (Mus musculus) (UniProt Q61143); test: TRPC6 opening by TRPC4 activator hits – cell-based, HEK293, membrane potential dye, duplicate, selectivity assay for TRPC4 activator project, confirmation (AID 434950;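 active means membrane potential signal rise above negative control mean plus 3 SD in both duplicates, also active in the earlier TRPC4 screen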;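 on activation: 0% = buffer only wells and 100% = acetylcholine maximal-effect wells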); details: HEK293 TRPC6, membrane potential fluorescence, at 10 µM; activation: stronger effect = higher value; outcome: activation
[11] = target: Short transient receptor potential channel 6 (Mus musculus) (UniProt Q61143); test: positive modulators of mouse TRPC6 channel – HEK293 cells, membrane potential dye, duplicate, selectivity assay for TRPC4 potentiator project, confirmation (AID 434952;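 active means compound raising the membrane signal above positive-control mean plus 3 SD in both repeats, and a primary screen hit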); details: HEK293 TRPC6, membrane potential dye fluorescence, at 10 µM, maximal acetylcholine added after compound; stronger effect = higher value
[12] = target: Short transient receptor potential channel 4 (Mus musculus) (UniProt Q9QUQ5); test: calcium flux activators in TRPC4/5HT1a cells, counter-screen for TRPC4 activator project, cell-based, second counter screen, HEK293 TRPC4/5HT1a, Fluo-4 (AID 434977;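 active means calcium signal rise above buffer-control mean plus 5 SD in both duplicates, and also a hit in the primary screen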;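 on activation: plate controls were assay buffer for no effect and maximal serotonin response for full effect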); details: Fluo-4 calcium flux, at 10 µM; stronger effect = higher value
[13] = serotonin-gated TRPC4 signal block – cell-based, second counter screen, HEK293 TRPC4/5HT1a, Fluo-4, counter-screen for TRPC4 inhibitor project, confirmation (AID 434978;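 active means primary screen active whose calcium signal fell more than 3 SD beyond the full-serotonin control mean in both duplicate plates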;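 further: serotonin given first at submaximal then at maximal dose after compound preincubation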); details: Fluo-4 calcium flux, at 10 µM, serotonin added to trigger calcium flux; stronger effect = higher value
[14] = test system: TRPC4 (mouse), co-expressed with 5HT1a in HEK293; test: enhancement of serotonin-evoked TRPC4 response – cell-based, second counter screen, HEK293 TRPC4/5HT1a, Fluo-4, counter-screen for TRPC4 potentiator project, confirmation (AID 434979;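 active means signal rise over 3 SD above mean of control wells given weak agonist, in both repeats and first screen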); details: Fluo-4 calcium flux, at 10 µM, serotonin added at its EC20 dose; stronger effect = higher value
[15] = nonspecific calcium rise without TRPC4 – cell-based, HEK293 mu-opioid receptor line, counter-screen for TRPC4 activator project, confirmation (AID 449723;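 active means hit in primary screen, with calcium signal over 5 SD above buffer well mean in both duplicates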;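 further: counter screen cells carry the mu-opioid receptor alone and lack TRPC4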); details: HEK293 mu-opioid cells, Fluo-4 calcium fluorescence, at 10 µM; stronger effect = higher value
[16] = nonspecific potentiation of DAMGO calcium response – cell-based, HEK293 mu-opioid receptor line, counter-screen for TRPC4 allosteric potentiator project, confirmation (AID 449724;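 active means calcium signal rise more than 3 SD above the low-dose agonist control mean, in both duplicate plates and the primary screen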); details: HEK293 mu-opioid receptor cells, Fluo-4 calcium flux, at 10 µM, compound added before EC20 DAMGO stimulus; stronger effect = higher value

| Structure (SMILES) | activation [1] | activation [2] | outcome [3] | outcome [4] | outcome [5] | outcome [6] | outcome [7] | outcome [8] | outcome [9] | outcome [10] | outcome [11] | outcome [12] | outcome [13] | outcome [14] | outcome [15] | outcome [16] | outcome [2] | activation [10] | activation [12] | activation [15] |
| --- | --- | --- | --- | --- | --- | --- | --- | --- | --- | --- | --- | --- | --- | --- | --- | --- | --- | --- | --- | --- |
| COc1ccc(C(CNc2ncnc3sc(C)c(C)c23)N(C)C)cc1 (stereo not drawn) | 227% (active) | 113% (active) | inactive | inactive | inactive | inactive | inactive | inactive | inactive | inactive | inactive | inactive | inactive | inactive | inactive | inactive | – | – | – | – |
| CCCCN(CC)CCCNC(=O)c1csc2c1CCCCC2 | 211% (active) | – | inactive | inactive | inactive | inactive | inactive | inactive | inactive | – | inactive | – | inactive | inactive | inactive | inactive | inactive | 66.5% (active) | 78.6% (active) | – |
| O=C(CC(=O)c1c(F)cccc1Cl)c1ccccc1O | 157% (active) | – | inactive | inactive | inactive | inactive | inactive | inactive | inactive | – | inactive | – | inactive | inactive | – | inactive | inactive | 37% (active) | 98.7% (active) | 33.3% (active) |
| CC[C@@H](C)[C@H](CNC)NC[C@@H](Cc1cccc2ccccc12)NCCc1cccc(C(F)(F)F)c1 | 127% (active) | – | inactive | inactive | inactive | inactive | inactive | inactive | inactive | – | inactive | – | inactive | inactive | – | inactive | inactive | 29% (active) | 111% (active) | 25.7% (active) |
| COc1c(C)cc(C(=O)C2CCCN(Cc3cccc4nccnc34)C2)cc1C (stereo not drawn) | 108% (active) | – | inactive | inactive | inactive | inactive | inactive | inactive | inactive | – | inactive | – | inactive | inactive | inactive | inactive | inactive | 24% (active) | 37.7% (active) | – |
| Cc1sc(NC(=O)c2ccccc2)c(C(=O)NCCN(C)C)c1C | 128% (active) | – | inactive | inactive | inactive | inactive | inactive | inactive | inactive | inactive | inactive | – | inactive | inactive | inactive | inactive | inactive | – | 12.1% (active) | – |
| CN(C)C(CNC(=S)Nc1ccccc1Cl)c1cccnc1 (stereo not drawn) | 109% (active) | 144% (active) | inactive | inactive | inactive | inactive | inactive | inactive | inactive | inactive | inactive | inactive | inactive | inactive | inactive | inactive | – | – | – | – |
| CCn1c(=O)c(C(=O)NNC(=O)c2ccccc2F)c(O)c2ccccc21 | 126% (active) | – | inactive | inactive | inactive | inactive | inactive | inactive | inactive | inactive | inactive | – | inactive | inactive | – | inactive | inactive | – | 111% (active) | 34% (active) |
